Only some compounds are listed: those with a hit (about 3.2% of all), similar ones and a draw of the others.
ClpP mod – qHTS Assay for Activators of ClpP; ATP-dependent Clp protease proteolytic subunit (Bacillus subtilis (strain 168)), P80244; purified B. subtilis ClpP, FRET peptide cleavage, 20 min; Potency, µM (top dose mostly 57.5 µM), for the others: top-dose activity change, negative = active; 340,000 tested, 1.9% active; active = well fitted falling curve with a large enough effect; inconclusive = small, poorly fitted or top-dose-only effect; inactive = no such curve, though single readings can be large or run the other way; also: the source files actives as falling curves though it sought activators and does not explain the sign; nearly all actives have a fitted effect of over 65% in size
Target sequence (P80244 whole entry, looked up): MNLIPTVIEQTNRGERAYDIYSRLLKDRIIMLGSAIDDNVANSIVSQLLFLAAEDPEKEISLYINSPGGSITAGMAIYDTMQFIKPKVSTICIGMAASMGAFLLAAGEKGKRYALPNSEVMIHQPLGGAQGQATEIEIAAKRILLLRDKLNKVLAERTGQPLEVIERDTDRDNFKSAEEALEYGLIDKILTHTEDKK
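Purified B. subtilis ClpP, 10 microg/mL final in Tris/HCl pH8 with KCl, BSA, glycerol and Tween-20, cleaved an Abz/nitrotyrosine-quenched decapeptide. Fluorescence (ex 320, em 430) was read at 0 and 20 min at room temperature. Delta was normalized to 5.8 microM ADEP and DMSO/no-enzyme controls.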
GLP-1R inv ag – qHTS of GLP-1 Receptor Inverse Agonists (Inhibition Mode); 410,000 tested, 1.6% active; AID 624417, 2012; Glucagon-like peptide 1 receptor (Homo sapiens), P43220; HEK293 GLP-1R CRE-luciferase, luminescence, 24 h; GLP-1R form is constitutively active; Potency, µM (titrated, usually from 38.3 µM), for the others: at the top dose activity change, negative = inhibition, actives largely listed as inhibitors; also: % is scaled to controls: 0 for no effect and ±100 for the full control effect; nearly all actives have a fitted effect of over 55% in size
Target sequence (P43220 whole entry, looked up): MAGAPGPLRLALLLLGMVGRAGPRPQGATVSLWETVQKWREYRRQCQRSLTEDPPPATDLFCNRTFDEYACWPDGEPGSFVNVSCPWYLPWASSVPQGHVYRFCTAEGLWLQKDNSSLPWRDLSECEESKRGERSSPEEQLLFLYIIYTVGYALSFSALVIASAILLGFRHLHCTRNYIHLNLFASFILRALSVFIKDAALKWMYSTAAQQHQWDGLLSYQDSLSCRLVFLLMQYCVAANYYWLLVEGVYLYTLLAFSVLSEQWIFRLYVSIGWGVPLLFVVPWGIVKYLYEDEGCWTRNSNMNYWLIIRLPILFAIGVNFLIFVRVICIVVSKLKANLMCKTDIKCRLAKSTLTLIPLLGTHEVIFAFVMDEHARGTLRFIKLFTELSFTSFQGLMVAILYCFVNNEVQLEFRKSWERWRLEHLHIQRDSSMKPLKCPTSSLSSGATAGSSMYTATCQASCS
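HEK293 cells stably co-expressing constitutively active GLP-1R and a cAMP-responsive luciferase reporter were seeded in DMEM with 10% Nu serum, given compounds after 12 h, and incubated 24 h at 37 deg C. Luminescence was then read.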
GLP1R cytotox – qHTS of GLP-1 Receptor Inverse Agonists: Cytotox Screen; Potency, µM (doses to about 38.3 µM), for inactives: top-dose activity change, negative = inhibition, hits mostly inhibitors; 410,000 tested, 0.13% active; HEK293 cAMP-luciferase reporter cells, luminescence, 24 h; AID 624418, 2012;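 also: loss of luciferase light is scored as toxicity; % is scaled to controls: 0 for no effect and ±100 for the full control effect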
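1536-well qHTS counterscreen of the MLSMR; 200 cells/uL, 12 h pre-incubation, 23 nL cpd, 24 h at 37 deg C 5% CO2, luciferase detection reagent, 12 min RT, luminescence. Inhibition = undesired.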
GLP1R ag – qHTS of GLP-1 Receptor Agonists. AID 624172, 2012. Potency, µM (doses to about 45.6 µM), without a hit: top-dose activation, most hits filed as activators. HEK293 GLP-1R CRE-luciferase, luminescence, 4-6 h; cells express a hypersensitive GLP-1R form. 380,000 tested, 0.007% active. Glucagon-like peptide 1 receptor (Homo sapiens), P43220; also: % of control where 0% means no effect
Active calls of the source: *; i = inactive; ? = inconclusive; / = not tested or not shown; [ ] = another dose, or the depositor's remark. Unless noted, calls follow the shape of the dose curve; as a rule, active = well fitted curve in the direction sought with a large enough effect; inconclusive = small, poorly fitted or top-dose-only effect, or another doubt; inactive = no such curve, though single readings can be large; an effect the other way counts as inactive or inconclusive. Potency is read from the fitted curve at half-maximal effect.

SMILES	ClpP mod	GLP-1R inv ag	GLP1R cytotox	GLP1R ag
Cc1cccc(-n2ncc3c(Nc4c(C)cc(C)cc4C)ncnc32)c1	-24.5%	5.62µM*	-30.6%	/
COc1cc(OC)c(NC(=O)C(C)n2nc(-c3ccc(C)c(C)c3)ccc2=O)cc1Cl (centres undefined)	-1.2%	?	2.1%	/
COc1ccc(CCNc2nc(-c3ccccc3OC)cc(C(F)(F)F)n2)cc1OC	?	3.55µM*	15.3%	2.8%
C=CCc1cccc(CNc2nc3ccccc3n2CC)c1O	-3.0%	5.01µM*	-23.3%	9.0%
CC1CCCN(C(=O)COc2ccc(-c3ccccc3)cc2)C1 (centres undefined)	/	11.2µM*	-14.0%	18.8%
CC(C)c1nc2ccc(C(=O)NCc3ccccc3Br)cc2o1	-2.2%	-21.8%	1.2%	/
N#Cc1c(F)cccc1N1CCN(Cc2ccc3c(c2)OCO3)CC1	/	11.2µM*	-12.3%	14.9%
CC(C)C[C@H](N)c1cn([C@@H](CCCCN)C(=O)N2CCNCC2)nn1	-1.7%	0.891µM*	?	-21.7%
O=C(Nc1cc(-c2ccc(F)c(F)c2)no1)c1ccccc1F	4.9%	7.9%	-13.3%	/
Fc1ccccc1N1CCN(Cc2nnc(-c3ccc4c(c3)OCO4)o2)CC1	35.5µM*	-2.3%	-4.5%	/
CCc1ccc(CNC(=O)c2cnc(N3CCCCC3)c3ccccc23)cc1	31.6µM*	?	-6.5%	/
Cc1ccc(OCC(=O)Nc2nnc(SCc3cc(=O)c4ccccc4[nH]3)s2)cc1	2.3%	10.1%	8.3%	/
Cc1ccc(C(=O)Nc2ccc3nc(N4CCCCC4)cc(C)c3c2)cc1F	?	?	-7.3%	/
COc1ccccc1NC(=O)CCCCCN1C(=O)c2cccc([N+](=O)[O-])c2C1=O	-0.4%	7.5%	7.9%	2.2%
O=C(CSc1nc(-c2ccccc2)[nH]c1-c1ccccc1)Nc1ccc2c(c1)OCCO2	-17.2%	?	-19.6%	/
O=C1CCN(CCc2ccccc2)CCN1[C@H](COc1ccccc1)Cc1ccccc1	0.4%	10µM*	-17.3%	-4.8%
CN(C)CCNc1ncnc2c1cnn2-c1cccc(Cl)c1	-12.5%	?	-4.2%	/
CCCc1cc(=O)[nH]c(SCc2nc(-c3ccc(OCC)cc3)no2)n1	-2.2%	-3.2%	4.7%	/
CCOC(=O)c1cnn(-c2nc3c(C)cccc3s2)c1C(F)(F)F	28.2µM*	2.2%	-6.3%	-1.8%
CCC1=Nc2cc(C(=O)N3CCC(C)CC3)ccc2Sc2ccc(C)cc21	0.2%	?	-6.9%	/
CCC(C)(C)c1ccc(OCCCC[n+]2cccc(C)c2)c(C(C)(C)CC)c1	/	10µM*	-3.5%	6.4%
COc1ccc2[nH]c3c(N4CCC(O)(c5cccc(C(F)(F)F)c5)CC4)ncnc3c2c1	31.6µM*	?	-29.9%	-12.8%
COc1ccc(C2CC(=O)Nc3c2c(=O)nc2c(C)cccn32)cc1 (centres undefined)	-28.9%	-1.8%	1.6%	-3.9%
O=C(COc1ccccc1[N+](=O)[O-])N(Cc1ccco1)c1ccccn1	0.9%	17.5%	4.6%	/
CC(=O)C[C@H]1c2cc(F)cc(F)c2S(=O)(=O)N1C1CCN(Cc2ccccc2)CC1	-0.3%	/	/	/
SMILES	ClpP mod	GLP-1R inv ag	GLP1R cytotox	GLP1R ag
O=C(Cc1ccccc1)Nc1cccc(-c2nc3ncccc3o2)c1	28.2µM*	-7.7%	?	11.2%
Cc1ccc2nc(-c3cccs3)c(Nc3ccccc3)n2c1	4.0%	/	/	/
COc1ccc(C2=CC(c3ccco3)n3ncnc3N2)cc1 (centres undefined)	/	0.2%	i	12.1%
COc1ccc(-c2cn[nH]c2-c2ccc(OCc3ccccc3)cc2O)cc1	/	3.55µM*	?	1.9%
Cc1cc(C)c2cc(C#N)c(N3CCCN(C(=S)NCCCN(C)C)CC3)nc2c1	/	?	2.7%	16.8%
COc1ccccc1C(=O)Nc1nc(-c2ccc3c(c2)OCCO3)cs1	25.1µM*	?	-0.4%	-2.0%
CCOC(=O)c1cc(-c2cc3ccccc3o2)nc2c1c(=O)[nH]c(=O)n2CCOC	7.08µM*	12.3%	-4.4%	4.3%
CCN(c1ccccc1)S(=O)(=O)c1cccc(C(=O)NCC2(N(C)C)CCCCC2)c1	1.0%	10µM*	-0.5%	-1.8%
O=C(CN1C(=O)c2cccc3cccc(c23)C1=O)N1CCN(Cc2ccc3c(c2)OCO3)CC1	25.1µM*	0.0%	-6.1%	0.0%
COc1ccc(CNC(=O)c2cc3cccc4c3n2CC(C)S4)cc1OC (centres undefined)	31.6µM*	-11.2%	-1.2%	/
Cc1cc2nc(C)n(CCCNC(=O)Nc3ccc(F)cc3)c2cc1C	0.3%	10µM*	-18.6%	1.4%
COc1cccc(C(c2ccccc2)N2C3CCC2CN(S(=O)(=O)c2ccc(F)cc2)CC3)c1 (centres undefined)	-0.6%	3.55µM*	2.1%	-20.4%
Cc1cccc(OC(C)C(=O)NCc2ccc(S(N)(=O)=O)cc2)c1 (centres undefined)	3.16µM*	1.1%	2.1%	0.8%
CCC(C(=O)Nc1cc(-c2nc3cccnc3s2)ccc1C)c1ccccc1 (centres undefined)	35.5µM*	7.7%	2.0%	/
Cc1nn(C)c2c1c(C(F)(F)F)cc(=O)n2CC(=O)NC(C)(C)C	3.2%	6.9%	-3.0%	/
CCCOc1ccccc1C(=O)N1CCCCC1CCN1CCOCC1 (centres undefined)	-0.8%	11.7%	2.0%	/
COc1ccc(OC)c(S(=O)(=O)NCc2cccn2Cc2cccc(C)c2)c1	-1.3%	?	3.5%	/
COc1ccc(NC(=O)c2sc3nc4c(cc3c2N)CCCCCC4)cc1Cl	12.6µM*	?	5.3%	/
O=C(NCc1ccc2c(c1)CCN2C(=O)c1ccncc1)c1cccc(F)c1	-3.2%	0.2%	3.0%	/
Cc1ccc(N2CCN(S(=O)(=O)N3CCCCC3)CC2)cc1Cl	-15.3%	24.2%	-2.5%	20.0%
COC(=O)Cc1ccc(NC(=O)c2ccc(C(C)(C)C)cc2)cc1	2.5%	4.47µM*	?	-1.2%

Bioassay records (PubChem BioAssay)
